Our source for the bioluminescence values is the supplement of paper PMC10811239.

This assay deals with LEGO organoid PTN (PTEN-/-; TP53-/-; NF1-/-). Nature of the assay: bioluminescence (viable cell) signal fold change after vs before treatment, normalised to DMSO (ratio); higher = more tumour cell growth / less inhibition. The note with it: 10 µM; treatment time 6 days. On the procedure:
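Luc2-labelled iPSC-derived glioblastoma-like organoids (LEGOs, genotypes PT = PTEN-/-;TP53-/-, PTCC = plus CDKN2A/B-/-, PTN = plus NF1-/-) were treated with 10 uM drug for 6 days (applied every other day) at 37 C. Bioluminescence imaging was done before treatment and 2 days after the last dose. BLI signals were normalised to the DMSO control on the same day and then to the pre-treatment signal (N=3).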
Regarding `CCOC(=O)OC(C)OC(=O)[C@@H]1N2C(=O)[C@@H](NC(=O)[C@H](N)c3ccccc3)[C@H]2SC1(C)C.Cl` (stereo not given in full) [Bacampicillin hydrochloride], the bioluminescence came to 3.29.
For `Cl.O=C1c2cccc3c2[C@H](CCC3)CN1[C@@H]1CN2CCC1CC2` [Palonosetron hydrochloride], the bioluminescence was 1.4.
With `CN(C)CCOC(C)(c1ccccc1)c1ccccn1.O=C(O)CCC(=O)O` (stereo not given) [Doxylamine succinate], the bioluminescence came out at 0.999.
For `CCN1CCN(C(=O)N[C@@H](C(=O)N[C@@H]2C(=O)N3[C@@H]2SC(C)(C)[C@@H]3C(=O)[O-])c2ccccc2)C(=O)C1=O.[Na+]` [Piperacillin sodium salt], the bioluminescence is 0.935.
`NC(CO)(CO)CO.O=C(c1ccccc1)c1ccc2n1CCC2C(=O)O` (stereo not given) [Ketorolac tromethamine salt]: the bioluminescence came out at 2.19.
For `Cc1cccc(N(C)C(=S)Oc2ccc3ccccc3c2)c1` [Tolnaftate] the value was 1.31; for `CCCCCOC(=O)Nc1nc(=O)n([C@@H]2O[C@H](C)[C@@H](O)[C@H]2O)cc1F` [Capecitabine], 6.04; for `NCCS(=O)(=O)O` [Taurine], 0.673.
Turning to `Nc1ccn([C@@H]2O[C@H](CO)[C@@H](O)[C@@H]2O)c(=O)n1` [Cytarabine], the bioluminescence came out at 0.51.
In the case of `Cc1[nH]c(=O)c(C#N)cc1-c1ccncc1` [Milrinone], the bioluminescence was found to be 1.34.
